Source: PubChem (The Scripps Research Institute Molecular Screening Center)
MITF primary – inhibitors of human MITF; O75030; AlphaScreen MITF homodimerization, bead proximity signal; inhibition, % at 2.6 µM; hit rate 0.91% among 650,000; AID 1259374; in the data active = inhibition above about 50%;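 note: 0% = vehicle wells with protein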
Target sequence (O75030 whole entry, looked up): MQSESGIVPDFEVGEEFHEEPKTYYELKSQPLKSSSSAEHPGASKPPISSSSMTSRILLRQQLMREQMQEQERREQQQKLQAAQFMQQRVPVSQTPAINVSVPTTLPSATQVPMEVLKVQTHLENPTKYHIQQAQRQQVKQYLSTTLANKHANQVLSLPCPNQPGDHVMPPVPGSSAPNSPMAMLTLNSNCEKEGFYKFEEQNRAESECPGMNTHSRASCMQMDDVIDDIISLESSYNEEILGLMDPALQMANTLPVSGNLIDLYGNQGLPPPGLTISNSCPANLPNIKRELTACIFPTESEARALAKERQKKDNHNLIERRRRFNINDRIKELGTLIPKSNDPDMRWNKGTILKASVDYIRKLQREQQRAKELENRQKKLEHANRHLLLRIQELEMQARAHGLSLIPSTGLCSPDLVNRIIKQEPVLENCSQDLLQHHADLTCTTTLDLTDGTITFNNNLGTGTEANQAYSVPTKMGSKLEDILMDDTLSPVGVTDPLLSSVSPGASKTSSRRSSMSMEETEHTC
TEAD-YAP inh – TEAD-YAP interaction inhibition; HEK-TIYL cells, TEAD-Gal4/YAP UAS-luciferase luminescence; inhibition, % at 9.12 µM; hit rate 1.4% among 640,000; in the data active = inhibition above about 32%;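 note: 0% = median of test compound wells and 100% = reference inhibitor wells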
FBW7 activator – activators of human E3 ligase FBW7. AlphaScreen FBW7–phospho-cyclin E peptide binding, activator screen. normalized activity (activation), % at 26.1 µM. hit rate 0.13% among 650,000; in the data active = normalized activity above about 1.9%;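 note: purified mutant Fbw7 with reduced substrate affinity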
GPR151 ag – human GPR151 activation | Q8TDV0 | PathHunter beta-arrestin GPR151 cells, luminescence | activation, % at 11.2 µM | hit rate 1% among 650,000 | AID 1508602; in the data active = activation above about 4.9%;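 note: 0% = median of compound wells and 100% = cells with positive control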
MITF inh conf – confirmation of human MITF inhibitors | inhibition, % at 2.6 µM | shares compounds with MITF primary | hit rate 16% among 4,700 | AID 1259372 | AlphaScreen MITF homodimerization, biotin/His-MITF beads;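 active = inhibition above a cutoff derived from the DMSO control wells, cut at about 28% in these data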;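 note: 0% = MITF dimer wells with DMSO only; inhibitors lower the bead chemiluminescence by keeping MITF from dimerizing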
AS interf DR – AlphaScreen optical interference, dose response counter-screen | AlphaScreen optical interference counterscreen, cell-free | AID 1259373 | hit rate 6% among 480 | IC50, µM | shares compounds with MITF primary; call rule not given here
AlphaScreen intf2 – AlphaScreen optical interference, counter-screen | inhibition, % at 2.6 µM | LysRS AlphaScreen counterscreen, signal interference, triplicate | hit rate 7.6% among 4,700 | shares compounds with MITF primary;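 active = inhibition above a cutoff derived from the DMSO control wells, cut at about 30% in these data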
* hit, by the source's call; / = no result shown. A selection: hits, their analogues and other compounds. The true share with any hit is near 3.5%.

SMILES	MITF primary	TEAD-YAP inh	FBW7 activator	GPR151 ag	MITF inh conf	AlphaScreen intf2	others
CCOCC(=O)N1CCC(Cn2cnc3cc(C)c(C)cc32)CC1	66.3*	5.7	-0.4	0.1	4.4	16.3
COc1cc(Nc2cc(C)nc(Nc3cccnc3)n2)cc(OC)c1OC	23.8	0.5	0.1	0.2	/	/
CC(C)NCC(=O)Nc1c2c(nc3c1CCC3)CCCC2	74.7*	-0.4	0.1	-1.3	1.3	-3.3
COc1ccccc1CN1CCC(N2CC(C)OC(C)C2)CC1 (stereo unspecified)	51.8*	9.8	0.0	0.0	-12.5	-5.1
COc1ccc(CSc2nnnn2-c2cccc3ccccc23)cc1[N+](=O)[O-]	3.0	0.7	0.3	0.7	/	/
O=C(NCc1ccc(F)cc1)c1ccc2c(=O)n(-c3cccc(C(F)(F)F)c3)c(=S)[nH]c2c1	-3.5	-7.6	0.3	0.8	/	/
Cc1cc(C)c(C2C(C#N)=C(N)Oc3n[nH]c(C)c32)cc1CSc1ccc(Br)cc1 (stereo unspecified)	99.2*	-10.3	-0.6	1.2	-9.1	-9.0
Cn1c(=O)[nH]c2nnc(-c3ccc([N+](=O)[O-])cc3)nc2c1=O	-2.9	-39.0	0.0	-10.5	/	/
Cc1cc(C(=O)COC(=O)c2cccc(S(=O)(=O)N(C)C)c2)c(C)n1CC1CCCO1 (stereo unspecified)	22.0	-23.2	0.2	-1.1	/	/
CCOC(=O)c1ccc(S(=O)(=O)Nc2nnc(-c3ccc(Cl)cc3)o2)cc1	0.5	-5.8	0.1	-1.9	/	/
COc1ccc(CN2CCC(C(=O)NCC(C)C)CC2)c(OC)c1	17.5	5.8	0.0	-0.7	/	/
COc1ccc(CCNc2cc(Nc3cnccn3)ncn2)cc1	11.5	3.0	0.0	-1.1	/	/
COc1ccc(CN2CCN(S(=O)(=O)c3ccc(Cl)cc3)CC2)c(OC)c1OC	5.2	-4.2	0.1	0.6	/	/
CCSc1nnc(NC(=O)c2c(-c3ccccc3Cl)noc2C)s1	114.1*	6.4	0.4	-0.9	25.1	11.7
O=C(CNCCN1CCCCC1)Nc1ccc(N2CCCCC2)cc1	94.2*	-7.6	0.0	0.2	16.9	20.5
COc1cccc(C2CC(c3cccs3)=NN2C(=O)CSc2nnc(CNC(=O)c3ccccc3)n2-c2ccccc2)c1OC (stereo unspecified)	70.5*	3.2	0.5	0.3	-11.3	-0.3
COc1ccc(C)cc1S(=O)(=O)Nc1ccc(-c2cn3ccc(C)nc3n2)cc1	-15.3	-4.5	0.0	-1.1	/	/
CCCCN1C(=O)C(=O)C2=C(c3ccc(F)cc3)OC3(O)c4ccccc4C(O)(O)C213 (stereo unspecified)	7.2	2.4	-0.2	0.5	/	/
COc1ccc(-c2cc(C(F)(F)F)nc(S(=O)(=O)CCCC(=O)Nc3ccc(F)c(Cl)c3)n2)cc1OC	75.5*	0.8	-0.1	0.3	-5.6	5.9
COC(=O)c1ccc(CN2CCN(Cc3ccc4c(c3)OCO4)CC2)cc1	55.9*	2.2	0.0	0.3	5.0	1.0
O=C(c1cccc(F)c1)N1CCN(Cc2cccnc2)CC1	87.1*	-2.5	-0.2	-0.4	-3.5	-0.2
O=C(Oc1ccc(Cl)cc1Cl)c1ccc([N+](=O)[O-])cc1	-17.9	-18.6	0.3	-0.4	/	/
O=C(NC(=S)Nc1ccc2oc(-c3cc(Br)ccc3Cl)nc2c1)c1ccco1	8.9	-4.5	0.7	0.7	/	/
O=C(NCC1Cc2cc(Cl)cc(-c3ncccn3)c2O1)c1ccc(N2CCCC2)cc1 (stereo unspecified)	1.9	45.5*	0.0	-0.6	/	/
COc1ccccc1CN1CCN(S(=O)(=O)c2ccccc2)CC1	63.2*	-3.5	0.1	-0.9	1.0	9.4
SMILES	MITF primary	TEAD-YAP inh	FBW7 activator	GPR151 ag	MITF inh conf	AlphaScreen intf2	others
O=C(CNCCN1CCCCC1)Nc1ccc(N2CCCC2)cc1	82.7*	-6.0	-0.2	-0.4	14.8	61.0*
c1ccc(C2(CNCC3COc4ccccc4O3)CCCC2)cc1 (stereo unspecified)	23.6	-0.6	-0.1	0.6	/	/
N#Cc1ccccc1NC(=O)c1ccc(S(=O)(=O)N2CCOCC2)cc1	54.6*	-10.9	0.0	0.1	-12.0	-6.5
CCc1nc2c(sc3cccc(F)c32)c(=O)n1CC(=O)NCc1ccc(Cl)cc1	54.6*	-4.3	0.3	-0.5	-5.0	-5.3
O=C1NC(=S)S/C1=C\c1ccc(-c2ccc(C(=O)O)cc2)o1	37.7	10.1	-0.2	0.2	/	/
COc1cc(CN2CCN(C(=O)c3cccc(F)c3)CC2)cc(OC)c1O	67.7*	-1.4	-0.4	0.1	-2.8	5.8
CC(=O)Nc1ccc(NC(=O)c2ccnc(-c3cccs3)c2)cc1	28.5	-0.3	-0.1	-0.3	/	/
COc1ccccc1NC(=O)N1CCCC1C(=O)Nc1c(OC)cccc1OC (stereo unspecified)	8.1	3.2	-0.1	-0.3	/	/
COc1cccc(C(=O)N2CCC3(CC2)CC3C(=O)NCCCc2ccccc2)c1OC (stereo unspecified)	72.6*	-1.3	0.7	0.2	-3.2	-3.5
O=S(=O)(O)c1ccc(N/N=C2\CCc3ccccc32)cc1	67.2*	16.4	-0.3	-0.6	45.7*	-2.3	AS interf DR=>6.48
O=C(/C=C/c1ccco1)Nc1c[nH]c(=O)[nH]c1=O	51.6*	-22.6	0.6	-1.3	32.2*	16.3	AS interf DR=>6.48
COC(=O)CN1C(=O)S/C(=C/c2ccc([N+](=O)[O-])o2)C1=O	61.7*	-11.1	0.0	-0.2	47.0*	4.4	AS interf DR=>6.48
Cc1ccc2cc(CN(C(=O)Nc3ccccc3)C3CCCC3)c3nnnn3c2c1	65.4*	10.9	-0.1	-0.1	3.2	10.9
O=C1CCCN1CCCNc1ccnc(NCCCN2CCCC2=O)n1	7.0	-5.7	0.0	2.1	/	/
CCOc1ccc(CN2CCN(Cc3cccnc3)CC2)cc1	54.9*	2.0	-0.1	0.7	35.2*	9.2	AS interf DR=>5.78
NC(=O)c1oc2ccccc2c1NC(=O)c1sc2ccccc2c1Cl	57.7*	4.8	0.0	0.1	7.8	5.9
CCCCN(C)C1CCN(C(=S)Nc2ccc(OC)cc2)CC1	-2.0	3.1	-0.1	0.1	/	/
COc1cc(CN2CCN(C3CCCCC3C)CC2)cc(OC)c1OC (stereo unspecified)	73.8*	6.5	-0.2	1.2	9.8	8.7
COc1ccc(OC)c(CN2CCN(Cc3ccc(C(F)(F)F)cc3)CC2)c1	78.5*	-5.2	-0.2	-0.4	10.3	21.2
CCCNC(=O)c1cc(-c2ccc(Br)cc2)on1	-18.6	-50.1	0.1	-0.9	/	/
COc1cc(-c2cnc3c(NCc4ccncc4)nccn23)cc(OC)c1OC	-1.4	-7.8	-0.5	0.2	/	/
Cc1cnc(Nc2nc3ccccc3n2C)nc1NCc1nc2ccccc2[nH]1	6.5	-1.6	0.0	-2.4	/	/
CCCSc1nnc2c(n1)OC(c1ccc(N(CC)CC)cc1)Nc1ccccc1-2 (stereo unspecified)	19.0	-25.1	0.2	0.1	/	/
Cc1cccc(C)c1NC(=O)CSc1nnc(CN2CCOCC2)n1C	18.0	8.0	-0.1	-0.1	/	/
C=CCOc1ccc(C2C(C(=O)OCC)=C(C)N=c3s/c(=C/c4ccccc4)c(=O)n32)cc1OCC (stereo unspecified)	7.0	-13.9	0.5	1.4	/	/
COc1ccc2c(c1)/C(=N/OC(=O)c1cc([N+](=O)[O-])cc([N+](=O)[O-])c1)CCC2	22.1	-5.4	0.0	0.2	/	/
O=C(Nc1ccc2ncsc2c1)c1ccc(F)cc1	22.3	-36.7	0.5	-4.6	/	/
O=C(CSc1cccc[n+]1[O-])Nc1cc(C(F)(F)F)ccc1Cl	3.1	-7.6	0.1	2.0	/	/
